Data: the supplement of paper PMC11417369
± gives the standard deviation of the averaged measurements. In all, about 25,000 sequences were measured (“ln(normalized median fluorescence intensity)”: median about 10, highest 2% from about 12 on). The entries come from a sample that favours the highest values as a whole.

Each sequence was assayed on PfAP2-G AP2 domain (GST-tagged) (assay: gcPBM binding intensity (ln(normalized median fluorescence intensity)); higher = stronger DNA binding).
In short: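 Probes on an Agilent 4 × 180k array were primer-extended, double-stranded and 36 bp long, taken from intergenic genomic regions, with negative controls added. GST-tagged P. falciparum DNA-binding domains from E. coli, about 25 μg on average, were applied to the array for 1 h in 1× PBS containing 1% milk, 0.2 mg/ml BSA, 0.5% salmon testes DNA and 0.03% Triton X-100. Binding intensity, obtained after Alexa488 anti-GST antibody detection and a 488 nm scan, is the highest Masliner-normalised natural-log median intensity across replicate spots of either probe orientation.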

| Sequence | gcPBM binding intensity (ln) |
| --- | --- |
| ATATAAACACTGAATGCATGCACATATATATATATA [TGCATGCA_site940] | 10.2 ± 0.26 |
| TTACATATTATACGAAGTACGTACAAATACTTATAT [XGTACX_site8598] | 11.7 ± 0.81 |
| TGATAATAAGCATACACACACACACTAAAAAAAAAA [CACACA_site6478] | 10.3 ± 0.43 |
| TTTTATTATTTGTCTTGTACTCATTGTAAGAGTATG [XGTACX_site1538] | 11.4 ± 0.91 |
| ATATATATGTGTAAAAGTACATATATTTTGAAATAT [XGTACX_site4024] | 11.2 ± 0.79 |
| ATATATATATATATATGTACGTAAACAAAAATTTAT [XGTACX_site6780] | 11.4 ± 0.91 |
| TTTTTAATATATAAAGATAATAATAAATAAAATTCA [CACACA_negctrl_site657] | 9.46 ± 0.12 |
| CCCTTTTCTAAATATTGTACGTATAAATTATATTAC [XGTACX_site7676] | 11.7 ± 0.88 |
| TTTTGTTTTGTTTTGTTTTGTTTTGTTTTATTTTAT [GTGCAC_negctrl_site383] | 9.86 ± 0.27 |
| TTTTTGTTCTATATGGTGCATGTTTATATTCGTATT | 10.2 ± 0.19 |
| AAATGTAATATAAATAGTACATATTAAATAAAATTA [XGTACX_site6917] | 11.1 ± 0.88 |
| TTTAAATATATTCAATCACACACATTCGTTTTTTTT [CACACA_site7962] | 9.77 ± 0.24 |
| TGAAATAAAATTTGTACACACATATTTATTTATATA [CACACA_site6421] | 11.2 ± 0.97 |
| AAATAAAATTTTTGTTGTACTTATTTTTAGTATACT [XGTACX_site4254] | 11.5 ± 0.81 |
| CCATATATTTGGTATAGTACTTTTTATTTTATTTCA [XGTACX_site8933] | 11.1 ± 0.5 |
| ATCTTATCATTTTAAAGTACATAATTAATTCTTTTT [XGTACX_site3999] | 11.2 ± 0.67 |
| AAAAATATAATATAATGTACACATAAACAAAAAAAA [XGTACX_site3658] | 11.4 ± 0.84 |
| AATGAAATAAAATAAAGTACATATATGTAAAAGTAG [XGTACX_site5650] | 11.4 ± 0.79 |
| AAACGATTAATGTGTACACACATAGTTATAAACCTA [CACACA_site2110] | 11.6 ± 0.91 |
| TATGATTTTAATGAAACACACAATTTTATGTTAATA [CACACA_site311] | 9.82 ± 0.11 |
| ATGTGTTGGGAAAAGGCATGCACTTTTTTTTTTTTT [TGCATGCA_site707] | 10.2 ± 0.11 |
| ATTTTTTTATTTTTGTGTACTTATAAGAATATTAAT [XGTACX_site4850] | 11.7 ± 1.1 |
| AATTTTTTAAATGTGTGTACATATTATTTAAATAAT [XGTACX_site5967] | 11.5 ± 0.73 |

| Sequence | gcPBM binding intensity (ln) |
| --- | --- |
| TGTTCTAATATTTGTTGTACATTTACATTTCTCTCT [XGTACX_site2585] | 11.1 ± 0.56 |
| TTCATTAATGTGTAATGTACTTGTAATATGGGATTA [XGTACX_site3903] | 11.1 ± 0.82 |
| TCTATTTTCTTATGAATGCACTAATTTATAAAACGT | 10.1 ± 0.13 |
| AATAAAAATAGGAAATGTACACATATATATATATAT [XGTACX_site1853] | 11.2 ± 0.59 |
| TTTTTTTTTTTTTAATGTACCCATGGGCACATAGGT [XGTACX_site486] | 11.4 ± 1 |
| AAAAAAAAAAAGAAGGGTACATATTATATATAATAT [XGTACX_site6204] | 11.2 ± 0.76 |
| GTTACAGAGAATGTTGTGCACATATCAATAATATAT [GTGCAC_site9671] | 10.5 ± 0.28 |
| ATATTAGAAATATGAATAGAAAGAATATATAAGTAT [CACACA_negctrl_site682] | 9.76 ± 0.37 |
| AATAAATATTCATTTTGTACATATTTTTCGTATATG [XGTACX_site6104] | 10.9 ± 0.57 |
| TTAAAGCTTGCATATACACACATACATAAATTCATA [CACACA_site7208] | 10 ± 0.18 |
| CTATTAATGTACTCTACACACATATAAGAGGACATT [CACACA_site471] | 11.6 ± 0.86 |
| GAAAAAAGAAAAAAAAGTACATATATTTAATAAGAC [XGTACX_site6912] | 11.4 ± 0.86 |
| AAAAAAAAAAGGTGTACATGCAAAATAAATTCTTAA [TGCATGCA_site556] | 11.6 ± 1.1 |
| ATCTAAACCTTTTGAGCACACATATATATATATATA [CACACA_site8526] | 10.4 ± 0.3 |
| AATGAAGACTTTTTTACACACTTCATATCTTATAGA [CACACA_site7046] | 9.99 ± 0.028 |
| TGAGTTCAACAAAGACGTACAAAACCAAAAATATAA [XGTACX_site8931] | 11.6 ± 0.93 |
| CACAAACAAAAACACACACACACACCGACAAAAATG [CACACA_site5362] | 10.5 ± 0.38 |
| TAACATAAATTTAGGAGTACACTTTTTATACATACA [XGTACX_site4066] | 11.7 ± 1 |
| TTTAAACCTTAATATTGTACGCAAAAAAAAAAAGAA [XGTACX_site3757] | 11.6 ± 1 |
| TAGTATTATTTTTTTTGTACATATAAATGTAAAATA [XGTACX_site5282] | 11 ± 0.71 |
| TATATATATATATATACATGCATACATATACATACA [TGCATGCA_site897] | 10 ± 0.22 |
| TAATATGAAATGTGTACACACGCACCCACAAAAAAA [CACACA_site8949] | 11.8 ± 0.93 |
| AAGAAAAATTTAAACTGTACTTGTTTTCCAATGAAC [XGTACX_site4443] | 11.4 ± 1 |

| Sequence | gcPBM binding intensity (ln) |
| --- | --- |
| AACAATTTTTAAAGGTGTACAATATGTATATAAGAA [XGTACX_site254] | 11.6 ± 0.93 |
| ACTTCAAAAATAAACTGTACGTAAAAAAAAAAAAAA [XGTACX_site795] | 11.5 ± 1 |
| ATATAATAATATTATACATGCAAAATATGTTCTTCA [TGCATGCA_site115] | 9.795 ± 0.049 |
| TATTTTTTAAAAAAATGTCATAAAATTTCTTTTTTC [XGTACX_negctrl_site271] | 9.9 |
| ACCATACATACATACACACACACACGCATATTTATA [CACACA_site7386] | 10.4 ± 0.28 |
| TGTAATATGAAATGTGTACACACGCACCCACAAAAA [CACACA_site8948] | 11.6 ± 1 |
| AGTTTAAATTAAATTACACACTACGAATAATATATT [CACACA_site7811] | 9.895 ± 0.007 |
| TATAAAATATAAATTTGTACATATAAAATATTTTAT [XGTACX_site7462] | 10.8 ± 0.53 |
| AAAAATTACCCTTGTGTACACATATATTATCTGTAT [CACACA_site4513] | 11.6 ± 0.95 |
| AGATATTAAAACGTTACACACATTTATATATCTTCT [CACACA_site908] | 9.74 ± 0.2 |
| TATATTATTATGCATAGTACGTACTGTGATAAGAAT [XGTACX_site2956] | 11.4 ± 0.8 |
| TTATAAAAATACAGTTAACACACATGTGTATATATA [CACACA_site9257] | 10.4 ± 0.25 |
| TTTGTGTGTACGCGTGTGCACATTTTTTTTTTTTTT | 11.7 ± 0.92 |
| AAAGAATTTAAATATTGTACGCAATATATAAAAAAA [XGTACX_site7616] | 11.5 ± 0.92 |
| TATATATAATATAGTGCATGTAAAAAATAAACCATG [TGCATGCA_site932] | 10.2 ± 0.16 |
| TTATATATATGACTTTGTACATATACATATTTTTTA [XGTACX_site4669] | 10.7 ± 0.54 |
| TATATTATGACCACCACACACCTATACACATAACAT [CACACA_site7199] | 11.4 ± 0.91 |
| ATATATATATAATTTGTACACACAAATATGCATATA [CACACA_site9136] | 11.3 ± 0.88 |
| CAAACAAACGGACACACACACACACCCAAAAATGAT [CACACA_site5363] | 11.2 ± 0.69 |
| ATAAAATAATCTTATGCACACCAAAAATTTATATAA [CACACA_site8332] | 10.2 ± 0.12 |
| GTGTTTTTATTATTTTGTACACATATATTTAATATT [XGTACX_site2109] | 11.5 ± 0.87 |
| TAAAATAATAAACAGAAGAAATCATTCATATAAAAA [XGTACX_negctrl_site502] | 9.635 ± 0.035 |
